KDM5B inh: Primary screen for KDM5B Histone Demethylases FDH-coupled qHTS | KDM5B demethylase, FDH-coupled NADH fluorescence (FDH is formaldehyde dehydrogenase) | Potency, µM (doses to about 57.7 µM), most hits filed as inhibitors | hit rate 2.6% among 220,000 | AID 1347165, 2019; active = well fitted inhibition curve with a large enough effect; also: nearly all actives have a fitted effect of over 70% in size
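Measured: NADH fluorescence change, 30 min, RT. System: KDM5BΔAP 200 nM final, H3K4me3 peptide, α-KG, Fe(II), ascorbate, NAD⁺ plus FDH, pH 7.5 HEPES. Compounds: titrated, 10 min pre-incubation with enzyme.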
Of the large screens only hits and unclear results are named; the others gave an inactive call. This is one part of a sample in which hits are shown more often than they occur.

COc1ccc(-c2cc3c(=O)n(CCNC(=O)c4ccoc4)ccn3n2)cc1	KDM5B inh 20µM
O=C1[C@H]2CN(Cc3cc(Cl)ccc3F)C[C@H]2C(=O)N1CCN1CCc2ccccc2C1	none
COc1cc(C(=O)NCC2COc3ccccc3O2)cc(OC)c1OC (centres undefined)	none
O=c1c2ccccc2c(-c2cccs2)nn1CC(O)COCc1cccs1 (centres undefined)	none
Cc1ccc(-c2nc(Nc3ccc(N4CCOCC4)cc3)c3ccccc3n2)cc1	none
CCC(CC)NC(=O)Cc1cccs1	none
Cn1cc(-c2cnc(Nc3cccc(C(F)(F)F)c3)c3c2CCO3)cn1	KDM5B inh 35.5µM
CCC(=O)N(C1CCOCC1)C1CCN(Cc2cccnc2)CC1	none
O=C(NCc1ccccn1)c1ccc2ccccc2c1	none
Cc1cc(N2CCN(c3cccc(C)c3C)CC2)n2nc(-c3ccco3)nc2n1	none
COCCN1CCCC2(CCN(C(=O)c3oc4cc(C)ccc4c3C)C2)C1=O (centres undefined)	none
CN(C)C(CNC(=O)Cn1cnc2c1c(=O)n(C)c(=O)n2C)c1cccs1 (centres undefined)	none
COc1ccc(N2CC3CCC(C2)N3Cc2cccc(-c3ccsc3)c2)cc1	none
O=C(CN1CCN(C(=O)c2nn(-c3ccccc3)c(=O)c3ccccc23)CC1)N1CCCCCC1	none
CC(=O)N1CCC(N2C[C@H](O)C[C@H]2c2nc(-c3ccccn3)no2)CC1	none
COc1ccc2c(c1)C(NC(=O)c1cn(CCN)nn1)CC(C)(C)O2 (centres undefined)	none
Cc1ccc(S(=O)(=O)N2CCN(C(=O)CCn3ccc4ccccc43)CC2)cc1	none
O=C(/C=C/c1cccnc1)c1ccc2c(c1)OCCCO2	none
CN(CC(=O)N1CCc2c(c(-c3nncn3CC3CC3)nn2C)C1)S(=O)(=O)c1cnc[nH]1	KDM5B inh 22.4µM
O=C(Nc1cccc(F)c1)N1C[C@@H]2C[C@H](C1)c1ccc(-c3cccc(C(F)(F)F)c3)c(=O)n1C2	KDM5B inh 28µM
CCCN1CCN(c2nc3c(c(=O)[nH]c(=O)n3C)n2Cc2ccccc2)CC1	none
CN(CC(=O)NCc1ccco1)C(=O)CSc1nc2ccccc2o1	none
COc1ccc(-c2cnc3[nH]cc(CC(=O)N4CCC(OC)CC4)c3c2)cc1	KDM5B inh 35µM
O=C(c1cccnc1)N1CCN(c2nnc3ccc(Cl)cn23)CC1	KDM5B inh 16µM
CCc1cccc2c(C(=O)CN3C(=O)NC(C)(c4ccc5c(c4)OCCO5)C3=O)c[nH]c12 (centres undefined)	none
O=C(Nc1ccc(F)c(Cl)c1)c1nc2ccccc2nc1N1CCCCC1	none
COc1ccc(C(=O)NC2CCCN(CCc3ccccc3)C2)c(OC)n1 (centres undefined)	none
Cc1ccc2nc(C3CCCN(CC4CCCC4)C3)[nH]c(=O)c2c1 (centres undefined)	none
CN(C)C[C@@H]1CN(S(C)(=O)=O)C[C@H]1NC(=O)c1ccc(Cl)cc1	none
O=C(NCCCN1CCCCC1)c1cccnc1N1CC2CC(C1)[C@H]1CCCC(=O)N1C2 (some centres undefined)	KDM5B inh 28µM
CCCCC(=O)Nc1ccc2oc(-c3ccc(Cl)cc3)nc2c1	none
CC(O)CCn1ccc2[nH]c(=O)c(C#N)cc2c1=O (centres undefined)	none
CS(=O)(=O)c1ccc(OCCOc2cccc(F)c2)cc1	none
CCOC(=O)C1=CN(c2ccc(F)cc2)C=C(C(=O)OCC)C1c1ccc(F)cc1	none
COC[C@@H]1CN(c2cnccn2)C[C@H]1C(=O)NCc1ccc(C)c(C)c1	KDM5B inh 18µM
Cc1ccc(OCC(=O)Nc2ccc3c(c2)nc(CCn2ccccc2=O)n3C)cc1	none
CCOc1ccc(C(=O)N2CCCN(c3cc(-c4ccc(Cl)cc4)[nH]n3)CC2)cc1	none
Cc1ccc(NC(=O)COC(=O)c2cc(=O)[nH]c3ccccc23)cc1	none
O=C(Nc1nn(-c2cccc(F)c2)c2cccc(N3CCOC3=O)c12)C1CCC1	KDM5B inh 28µM
CCOc1ccc(-c2cc3c(=O)n(CCNC(=O)c4cccc(Cl)c4)ccn3n2)cc1	none
CCNC(=O)c1ccc2c(c1)C1(CCCN(C)C1)CN2C (centres undefined)	KDM5B inh 31.6µM
CONC(=O)c1ccc2c(c1)NC(=O)CS2	none
Cn1nccc1-c1cn(C)c(=O)n2cc(COc3ccc(Cl)cc3)nc12	none
Cc1ccc(N2CC(c3noc(-c4ccc5c(c4)OCO5)n3)CC2=O)cc1 (centres undefined)	KDM5B inh 31.6µM
COc1cc(F)ccc1-c1nc(N2CCOCC2)cc2c1CN(CC(F)(F)F)C2=O	KDM5B inh 32µM
CCCCN1CCN(C(=O)c2cnc(-c3ccccc3)nc2-c2ccncc2)CC1	none
Cc1ccc(C(CNC(=O)c2sc3ccccc3c2Cl)N2CCCC2)o1 (centres undefined)	none
Cc1nc(CN2CC3(CCN(C)C3)c3cc(C(=O)NCCc4ccccc4)ccc32)cs1 (centres undefined)	KDM5B inh 28µM
CC(C)c1nnc(NC(=O)c2cc(=O)c3cc(Cl)ccc3o2)s1	none
O=C(COc1ccc(Cl)cc1)N1C[C@@H](CO)[C@H](c2ccccn2)C1	none
CCCn1cc(-c2ccncc2)cc1C(=O)NCc1ccccc1	none
O=c1ccc(N2CCC(NS(=O)(=O)c3ccc(Cl)s3)CC2)nn1CC1CC1	KDM5B inh 14.1µM
CC(C)c1ccccc1NC(=O)c1ccc2ccccc2n1	none
Cc1ccc(SC(C)C(=O)NC2CCCC2)cc1C (centres undefined)	none
COc1ccc2[nH]c(C(=O)N3C[C@@H](Oc4cccnc4)C[C@H]3C(=O)N3CCCC3)cc2c1	none
CC(=O)NC(O)C(=O)c1ccc(C)cc1 (centres undefined)	none
CCc1nnc(NC(=O)CCc2ncc(-c3ccccc3Cl)o2)s1	none
N#CC1(C(N)=O)C(c2ccccc2Cl)C1(C#N)C(N)=O (centres undefined)	none
c1csc(-c2ccnc3nc(C4CCC4)nn23)c1	none
COc1ccc(C(=O)N2CCC3(CC2)C(OC)CN3c2cccc(F)c2)cc1F (centres undefined)	none
COc1cc(F)ccc1-c1ccc(=O)n(Cc2cccc(F)c2)n1	none
O=C(NCc1ccccc1F)c1ccccc1-c1ccccc1	none
CN1CCCN(S(=O)(=O)c2ccc(Cl)cc2)c2ccccc21	none
CC(C)(C)c1ccc(C(=O)Nc2c(F)cccc2F)cc1	none
O=C1N(C2CCN(C3CCC3)CC2)C(c2ccncc2)C12CCCCC2 (centres undefined)	none
CC(C)NC(=O)CC1(C(=O)NCc2ccccc2)CCCC1	none
CC(C)n1cnnc1-c1nn(C)c2c1CN(C(=O)Cc1c[nH]c3ccccc13)CC2	KDM5B inh 20µM
Cc1ccccc1-c1nc2cnccn2c1NCCC(=O)N1CCCCC1	KDM5B inh 25.1µM
O=C(OCc1cc(=O)oc2cc(O)ccc12)c1ccc(N2CCOCC2)nc1	none
CC(C)c1cc(C(=O)N2CCNC(=O)C2)c2ccccc2n1	none
CN(Cc1ccccc1)Cc1cc(C[C@H]2CNCC[C@H]2CC(=O)NC2CCCCC2)no1	none
CN1CCCCCC(O)c2cc(C(=O)NCC3CC3)ccc21 (centres undefined)	none
CCN(Cc1ccc(OC)c(F)c1)C(=O)Cn1cnc2c(cnn2C)c1=O	none
O=C1N(Cc2ccc(F)cc2)C[C@H]2CN(CC3CC3)CCN12	none
COc1cc(OC)cc(C(=O)NCC2CCCN(C(=O)CCNC(C)=O)C2)c1 (centres undefined)	none
Cc1ccccc1NC(=O)Nc1ccc2nc(N3CCOCC3)cc(C)c2c1	none
COc1ccc(-c2nc3cc(NC(=O)c4ccc(C)c([N+](=O)[O-])c4)ccc3o2)cc1OC	none
Cc1nn2c(nnc3c(=O)n(-c4cc(Cl)cc(Cl)c4)ccc32)c1-c1ccccc1	none
Cc1nc2ncccn2c1C(=O)N1C[C@H]2C(=O)NC[C@@]2(C(=O)O)C1	KDM5B inh 28µM
COCC(=O)NC[C@@H]1C=C(C)[C@H](Cc2nc3ccc(C)cc3[nH]2)C[C@H]1C(C)C	none
O=C(O)c1cc(-c2ccccn2)nc2c(Cl)cccc12	none
CCOc1ccc(C2NC(=O)NC(CS(=O)(=O)c3cc(Cl)ccc3OC)=C2C(=O)OC)cc1 (centres undefined)	none
CCOC(=O)C(NC(=O)[C@@H](NC(=O)c1ccc(Cl)cc1Cl)C(C)C)C(=O)OCC	none
Cc1ccc(-n2c(C3CCN(C(=O)c4n[nH]c5c4CCCC5)CC3)n[nH]c2=O)cc1	none
O=C(NCCc1cccnc1)c1ccc(Cl)cc1Cl	none
CCc1noc(Cn2c(=O)c(C#N)cn(C3CC3)c2=O)n1	none
Cc1ccc(CNC(=O)c2ccc(C)s2)cc1	none
COc1ccc(C2Cn3nnc(-c4nc(-c5ccncc5)no4)c3CO2)cc1 (centres undefined)	none

Screens (PubChem BioAssay)
